# Data as given in PubChem BioAssay AID2685 (National Center for Advancing Translational Sciences (NCATS), 2010).
# The whole screen tested about 320,000 compounds, of which about 2,100 (0.66%) were called active. Not shown: some 53% with an inconclusive outcome. The call rests on the fitted dose curve; in most records, active means well fitted inhibition curve with a large enough effect in the signal ratio, with a control signal flat (not every such curve was filed as active); inconclusive means small, poorly fitted or top-dose-only effect, or effect the other way, or a change in a side signal; inactive means flat fitted curve, though single readings scatter; the % refers to the signal ratio. The entries come from a sample that favours actives as a whole.
# Assay: qHTS Assay for Lipid Storage Modulators in Drosophila S3 Cells;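 on cell number change: cells counted by Cell Tracker Red CMTPX staining in the red channel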; on lipid storage change, negative = inhibition: on the % scale 0 is the no-effect control and ±100 the full control effect
# Conditions: BODIPY lipid droplet fluorescence, 18-24 h, cells fed with added oleic acid; cell number change: measured here: cell count max response; series mostly up to 46.1 µM; lipid storage change, negative = inhibition: at the top concentration
# Method in brief: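 Laser-scanning cytometry quantifies lipid droplet accumulation (500–530 nm total intensity; droplet/cell object ratio) in oleic acid-fed (400 uM added) Drosophila S3 cells treated with a concentration series. 20 uM Triacsin C defined 100% inhibition.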
# Potency means the concentration at half of the fitted maximal effect.
SMILES,"lipid storage change, negative = inhibition",cell number change [%],Potency,outcome
CC1(C)CC(N2CCN(C(c3ccccc3)c3ccccc3)CC2)=CC(=[N+]2CCCCC2)C1,,-24.2,2.06 µM (active),
C/C(N)=C(/C#N)C(=O)CSc1nnc(-c2ccc3c(c2)OCO3)o1,,22.5,,inactive
O=C(CCN1C(=O)/C(=C/c2ccccc2)SC1=S)N[C@@H](CO)Cc1ccccc1,,-19.2,,inactive
CCOC(=O)C1CCN(C(=O)CCc2c(C)nc3c(-c4ccc(F)cc4)c(C)nn3c2C)CC1,6.7% (inactive),9.15,,
COc1ccc(S(=O)(=O)N2CCN(c3ccccn3)CC2)c(OC)c1,-23.1% (inactive),-13,,
CCC1CCCCN1CCCNC(=O)CCC(=O)N1CCOc2ccccc21 (stereo not drawn),-28.6% (inactive),10.7,,
CC1CCN(CCCNC(=O)C2CCN(S(=O)(=O)N3CCC4(CC3)OCCO4)CC2)CC1,-18.8% (inactive),1.22,,
CCc1ccc(N(CC(=O)O)S(=O)(=O)c2c(C)noc2C)cc1,-21% (inactive),7.92,,
O=C(NCC1CC1)c1onc(CSc2nc3ccccc3[nH]2)c1C(=O)NCC1CC1,,-10.5,11.6 µM (active),
CN1CCN(C(c2ccc(Br)cc2)c2cc(Cl)c3cccnc3c2O)CC1 (stereo not drawn),,5.13,20.6 µM (active),
Cc1noc(C)c1COc1ccccc1C(=O)N(C)Cc1ccc(F)cc1,19.1% [at 0.0737 µM] (inactive),-12.5,,
Cc1ccccc1S(=O)(=O)Cc1ccc(C(=O)NC2CCC(C)CC2)o1 (stereo not drawn),,-18.5,18.4 µM (active),
CCOC(=O)C1CCN(CC(=O)c2c(C)[nH]c3ccccc23)CC1,,,,inactive
CCCN(CCC)Cc1c(C(=O)N/N=C/C(C)=C\c2ccco2)nnn1-c1nonc1N,,-11.1,11.6 µM (active),
COc1ccc(C(=O)NCc2oc(-c3ccccc3)cc2C(=O)O)cc1,20.5% (inactive),-4.88,,
COc1cccc(OC)c1C(=O)NC(C)c1ccccc1 (stereo not drawn),2.45% (inactive),0.137,,
CCN1CCN(C(C)C(=O)Nc2c(C)n(C)n(-c3ccccc3)c2=O)CC1 (stereo not drawn),12.9% (inactive),-2.1,,
CN(c1cccc(NC(=O)CN(c2cccc(Cl)c2)S(=O)(=O)c2ccc(Cl)cc2)c1)S(C)(=O)=O,-27.1% (inactive),-18.4,,
CCN1CCN(Cc2ccc(NC(=O)c3ccc(C)c(/C=C/c4cnc(Nc5cc(N6CCNCC6)nc(C)n5)cn4)c3)cc2C(F)(F)F)CC1,,-17.2,18.4 µM (active),
CSc1nnc(-c2ccccc2)c(-c2ccccc2)n1,11.7% (inactive),-3.83,,
O=[N+]([O-])c1ccc(-c2ccc(/C=N/Nc3nc(NCc4ccccc4)nc(N4CCOCC4)n3)o2)cc1,,14.1,18.4 µM (active),
CC(OC(=O)c1nsc(Cl)c1Cl)C(=O)NCc1cccs1 (stereo not drawn),,2.66,32.6 µM (active),
COc1ccc(NC(=O)C2CCCN(S(=O)(=O)c3cccnc3)C2)c(OC)c1 (stereo not drawn),-0.456% (inactive),12.4,,

SMILES,"lipid storage change, negative = inhibition",cell number change [%],Potency,outcome
CCC(Sc1nc(N)cc(N)n1)C(=O)O (stereo not drawn),,-9.76,20.6 µM (active),
CCOc1ccc2nc(CN3CCN(Cc4ccsc4)C(CCO)C3)ccc2c1 (stereo not drawn),-13.8% (inactive),3.37,,
CC(=O)Nc1nnc(S(=O)(=O)N2CCN(c3ccc([N+](=O)[O-])cc3Cl)CC2)s1,,-24.2,,inactive
O=C(N/N=C/c1cccc2ccccc12)c1ccncc1,,0.153,,inactive
Cc1ccc(/C=N/NC(=O)c2ccco2)s1,17.2% (inactive),-9.87,,
CC(C)Nc1nc(NC(C)C)nc(SCC(N)=O)n1,-7.46% (inactive),-10.2,,
O=S1(=O)CC/C(=N\O)c2ccccc21,5.13% (inactive),0.644,,
COCC(=O)Nc1ccc(S(=O)(=O)Nc2cc(C)nc(C)n2)cc1,,-33.4,32.6 µM (active),
COc1ccc(N2C(=O)CN(Cc3ccc(OC)c(OC)c3)C2=S)cc1,-2.11% (inactive),10.4,,
CC1=NN(Cc2ccccc2)C(=O)C1,-22.5% (inactive),11.6,,
CC(=O)N1CCOc2ccc(S(=O)(=O)N3CCC(C(=O)NCc4ccc(C)cc4)CC3)cc21,-5.97% (inactive),17.2,,
O=C(CSc1nnnn1-c1ccccc1)N1N=CCC1c1ccccc1 (stereo not drawn),5.81% (inactive),-5.17,,
CSc1ccc(-c2nc(CSCC(=O)NCCCN3CCCC3=O)c(C)o2)cc1,,,1.84 µM (active),
COc1ccc(C(=O)N2CCc3ccc(NC(=O)c4ccccn4)cc3C2)cc1F,,5.43,7.31 µM (active),
COc1cc(OC)c2ccc(=O)oc2c1C(CCN1CCCC1)c1ccc(N(C)C)cc1 (stereo not drawn),0.139% (inactive),0.759,,
COc1ccc(C(=O)N/N=C(\C)CC(=O)Nc2ccc3c(c2)OCCO3)c(OC)c1,,14.3,,inactive
CCCCCOCC(O)CCC(=O)NN (stereo not drawn),-1.04% (inactive),-19,,
CCN1CCN(c2cc(C)nc(-c3ccccc3O)n2)CC1,,0.893,,inactive
CNNC(=S)NC1CC2CC1C1C=CCC21 (stereo not drawn),14.9% (inactive),17.5,,
Cc1ccc2c(CN3CCN(Cc4ccccc4)CC3)cc(=O)oc2c1,15.3% (inactive),22.5,,
CCOc1ccc2oc(C(=O)NC(C)(C)CC)c(C)c2c1,5.67% (inactive),-22.3,,
O=C(N1CCCC1)C12CC3CCC(CC(C3)C1)C2,-23.5% (inactive),3.73,,
